# Source: PubChem
# Most compounds without a hit are left out; they make up all but 1.3% or so of the library.
# AGP1-GFP MLPCN = alters AGP1-GFP fluorescence in TOR pathway yeast screen; GFP response vs DMSO, % at 10 µM; 320,000 compounds, 0.02% hits; S. cerevisiae AGP1-GFP multiplex flow cytometry, 3 h; GFP as percent of DMSO wells;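 active = GFP response relative to DMSO above a set limit, near screen average plus 3 SD, cut at about 150% in these data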;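 also: median GFP channel fluorescence of the gated AGP1 strain per well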
# Efflux pump inh = blocks antifungal efflux pumps in multiplex yeast assay. S. cerevisiae Candida pump triplex, Nile Red efflux. inhibition, % at 10 µM. 330,000 compounds, 0.44% hits;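 active = plate passing quality check with inhibition over a set limit, or well fluorescence over plate mean plus 4 SD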;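 also: Nile Red retained in pooled yeast measured as flow cytometry median fluorescence; higher means more Nile Red kept so more efflux inhibition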
# MEP2-GFP yeast = yeast TOR pathway MEP2-GFP modulation; GFP response vs DMSO, % at 10 µM; S. cerevisiae MEP2-GFP strain, flow cytometry GFP, 3 h; 100% = DMSO control level; 330,000 compounds, 0.51% hits;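 active = GFP response versus DMSO above a set limit, roughly screen mean plus 3 SD, cut at about 180% in these data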;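 also: median GFP fluorescence of the barcode-gated MEP2-GFP cells per well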
# RPL19A-GFP yeast = modulators of TOR pathway RPL19A-GFP in S. cerevisiae. S. cerevisiae RPL19A-GFP strain, flow cytometry, 3 h; hits give low values. percent response vs DMSO, % at 10 µM. 330,000 compounds, 0.3% hits. AID 2025;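 active = percent response vs DMSO below 50%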;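 also: median channel GFP fluorescence of the barcoded RPL19A-GFP strain; lower means less RPL19A-GFP as with rapamycin TOR inhibition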
# LAP4-GFP MLPCN = alters LAP4-GFP fluorescence in TOR pathway yeast screen. GFP response vs DMSO, % at 10 µM. S. cerevisiae LAP4-GFP multiplex, flow cytometry GFP, 3 h; median GFP as percent of DMSO wells. 320,000 compounds, 0.34% hits;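 active = GFP response vs DMSO above a set limit, about the screen mean plus 3 SD, cut at about 150% in these data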
# CIT2 TOR yeast = modulators of TOR pathway CIT2-GFP in S. cerevisiae; GFP response vs DMSO, % at 10 µM; 320,000 compounds, 0.065% hits; AID 2029; S. cerevisiae CIT2-GFP strain, flow cytometry, 3 h; 100 means same as DMSO wells;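 active = GFP response relative to DMSO above a set limit, near the screen mean plus 3 SD, cut at about 150% in these data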;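 also: ratio of well median GFP fluorescence to mean of DMSO wells on the plate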
# LAP4 cherry2 = yeast LAP4-GFP modulation, second cherry pick | shares compounds with LAP4-GFP MLPCN | S. cerevisiae LAP4-GFP strain, flow cytometry GFP, 3 h | GFP response vs DMSO, % at 10 µM | 590 compounds, 20% hits | AID 2621;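 active = GFP signal as percent of the solvent control above about 150%, meaning raised reporter expression, limit read from the data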
# MEP2 cherry2 = second confirmation of modulators of TOR reporter MEP2-GFP in yeast; shares compounds with LAP4-GFP MLPCN; S. cerevisiae MEP2-GFP strain, flow cytometry GFP, 3 h; GFP response vs DMSO, % at 10 µM; 590 compounds, 10% hits; AID 2622;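 active = GFP signal above 150% of the solvent control wells, that is a rise of more than half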;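 also: median channel GFP fluorescence of all gated yeast cells per well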
# RPL19A GFP CP2 = reconfirmed modulator of RPL19A-GFP TOR reporter in yeast; shares compounds with LAP4-GFP MLPCN; S. cerevisiae RPL19A-GFP strain, flow cytometry GFP, 3 h; hits give low values; 100% means same as DMSO wells; GFP response vs DMSO, % at 10 µM; 590 compounds, 3% hits; AID 2623;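 active = under 65% GFP response relative to DMSO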;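 also: median GFP channel fluorescence per well over the all cells gate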
# CIT2 GFP CP2 = reconfirmed modulator of CIT2-GFP TOR reporter in yeast; shares compounds with LAP4-GFP MLPCN; S. cerevisiae CIT2-GFP strain, flow cytometry GFP, 3 h; DMSO control wells read 100%; GFP response vs DMSO, % at 10 µM; 590 compounds, 8% hits; AID 2624;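 active = GFP response vs DMSO above about 150%, limit read from the data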;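 also: median green fluorescence per well over all gated yeast cells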
# AGP1-GFP pick2 = second confirmation of modulators of TOR reporter AGP1-GFP in yeast | AID 2643 | shares compounds with LAP4-GFP MLPCN | percent response vs DMSO, % at 10 µM | S. cerevisiae AGP1-GFP strain, flow cytometry GFP, 3 h | 590 tested, under 10 active;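 active = over 150 percent of DMSO response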;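 also: median GFP channel fluorescence over all cells without mother daughter split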
# s288c autofluor = counter-screen for compound autofluorescence in yeast s288c cells; shares compounds with LAP4-GFP MLPCN; 610 tested, under 10 active; S. cerevisiae s288c, 520 nm autofluorescence, flow cytometry, 3 h; hits give high values; zero means same as solvent-only cells; fluorescence change (kMESF span) at 33 µM;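 active = fluorescence span over the dose series, or activity score, above about 33, limit read from the data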
# A number is an active result; . = inactive; / = not tested or not shown; [ ] = remark or other dose.
SMILES,AGP1-GFP MLPCN,Efflux pump inh,MEP2-GFP yeast,RPL19A-GFP yeast,LAP4-GFP MLPCN,CIT2 TOR yeast,LAP4 cherry2,MEP2 cherry2,RPL19A GFP CP2,CIT2 GFP CP2,AGP1-GFP pick2,s288c autofluor
O=Nc1ccc(O)c2ncccc12,.,.,.,.,.,.,/,/,/,/,/,/
CCOC(=O)c1nc(Nc2ccccc2CC)c2ccccc2n1,.,.,.,.,.,.,/,/,/,/,/,/
OCCC#Cc1c(-c2ccsc2)sc2ccccc12,.,.,.,.,159.2,.,.,.,.,.,.,/
CC1CC(C)CN(C(=O)COC(=O)CCC(=O)c2cccs2)C1 (stereo not given),.,.,.,.,165.5,.,.,.,.,.,.,/
COCC(=O)N1CCCc2ccccc21,.,.,.,.,.,/,/,/,/,/,/,/
CCOC(=O)c1ccc(NC(=O)Nc2ncc(Cl)cc2Cl)cc1,.,.,.,.,.,.,.,.,.,.,.,/
CC(OC(=O)c1ccco1)C(=O)Nc1nc(-c2ccccc2)cs1 (stereo not given),.,.,.,.,176.9,.,.,.,.,.,.,.
CCOC(=O)C(C)(C)n1nnc(-c2ccc([N+](=O)[O-])cc2)n1,.,.,.,.,.,.,/,/,/,/,/,/
O=C(CC(=O)c1ccccc1)Nc1ccccc1C(F)(F)F,.,.,.,.,.,.,.,.,.,.,.,/
COc1ccc(S(=O)(=O)N2CCCC(C(=O)NCC3CCCO3)C2)cc1C (stereo not given),.,.,.,.,.,.,/,/,/,/,/,/
COc1ccc(N2CCN(C(=O)c3ccc(Br)cc3)CC2)c([N+](=O)[O-])c1,.,.,.,.,199,.,/,/,/,/,/,.
COc1ccc(C(=O)NC(=S)NNC(=O)c2cnccn2)cc1OC,.,.,.,.,154.6[may fluoresce green],.,168.3,154.7,.,.,.,.
CCN1CCN(C(=O)/C=C/c2ccc(C)o2)CC1,.,.,.,.,.,.,/,/,/,/,/,/
COC(=O)CSc1nc2c(cnn2-c2ccc(F)cc2)c(=O)[nH]1,.,.,.,.,.,.,/,/,/,/,/,/
Cc1ccccc1N=Nc1ccc(O)c2ncccc12,.,.,.,.,178,.,216,.,.,156,.,.
O=C(NCC(=O)N1CCOCC1)c1ccc(Cl)cc1,.,.,.,.,.,.,/,/,/,/,/,/
COc1ccc(NC(=O)CC2CC3CCC2C3)cc1S(=O)(=O)N1CCOCC1 (stereo not given),.,.,.,.,.,.,/,/,/,/,/,/
O=C(CC(=O)c1ccccc1)Nc1ccccc1,.,.,.,.,.,.,.,.,.,.,.,/
CCOc1ccccc1/C=c1\sc2ncnn2c1=O,.,.,.,.,274.8,.,226.4,.,.,.,.,.
COc1cc(/C=C2\C(=O)N(CCC#N)N=C2C)c(Br)cc1OC(C)C,.,.,.,.,192,.,/,/,/,/,/,.
COC1=C(N)C(=O)c2nc(-c3nc(C(=O)O)c(C)c(-c4ccc(OC)c(OC)c4O)c3N)ccc2C1=O,.,.,.,.,218.4,.,308.6,251.5,.,349.1,.,/
CN(c1ccccc1)c1cc(=O)[nH]c(=O)[nH]1,.,.,.,.,.,.,/,/,/,/,/,/
Cc1occc1-c1nnc(SCC(=O)Nc2ccccc2)n1C(C)c1ccccc1 (stereo not given),.,.,.,.,.,.,/,/,/,/,/,/
O=C(Nc1ccc(Cl)cc1Cl)c1cccc(N2C(=O)C=CC2=O)c1,.,.,.,.,184,.,/,/,/,/,/,.
CCn1c(=O)c(C(C)=O)c(O)c2ccccc21,.,.,.,.,173.6,.,/,/,/,/,/,.
SMILES,AGP1-GFP MLPCN,Efflux pump inh,MEP2-GFP yeast,RPL19A-GFP yeast,LAP4-GFP MLPCN,CIT2 TOR yeast,LAP4 cherry2,MEP2 cherry2,RPL19A GFP CP2,CIT2 GFP CP2,AGP1-GFP pick2,s288c autofluor
Cc1nnc(N2CCCC(C(=O)Nc3cc(F)ccc3F)C2)c2nn(-c3ccccc3)c(C)c12 (stereo not given),.,.,.,.,.,.,/,/,/,/,/,/
c1ccc(COc2ccc(Oc3nc(N4CCCCC4)nc(N4CCOCC4)n3)nn2)cc1,.,.,.,.,.,.,/,/,/,/,/,/
O=C(O)CC(=O)Nc1ccccc1,.,.,.,.,/,.,/,/,/,/,/,/
COC(=O)N/N=C/c1ccc(OS(=O)(=O)c2ccc(C)cc2)c(OC)c1,.,.,.,.,.,.,/,/,/,/,/,/
CCC(=O)Oc1oc(-c2ccccc2)nc1C=Nc1ccc(C)cc1,.,.,.,.,.,.,/,/,/,/,/,.
Cc1ccc(C)c(N(CC(=O)NCc2ccccc2)C(=O)c2csnn2)c1,.,.,.,.,.,.,/,/,/,/,/,/
CCCn1c(=O)c2c(nc3n2CCCN3CCc2ccc(OC)c(OC)c2)n(C)c1=O,.,.,.,.,.,.,/,/,/,/,/,/
COc1ccc(N2CC(C(=O)Nc3nnc(SCC(=O)N4CCOCC4)s3)CC2=O)cc1 (stereo not given),.,.,.,.,157,.,.,.,.,.,.,/
COc1ccc(-c2cc(C)no2)cc1S(=O)(=O)N1CCCN(Cc2ccc(F)cc2)C1,.,.,.,.,.,.,.,.,.,.,.,/
COc1ccc(-c2nc(-c3cccs3)c(-c3cccs3)[nH]2)cc1O,.,.,.,.,164.4,.,.,.,.,.,.,/
COc1ccc(NC(=O)CCC(=O)Nc2nnc(C3CCCCC3)s2)c(OC)c1,.,.,.,.,.,.,/,/,/,/,/,/
COc1ccc(Nc2cc(C(=O)NCCCN3CCOCC3)c3ccccc3n2)cc1,.,.,.,.,.,.,/,/,/,/,/,/
CCc1nc2ccccc2c(=O)n1NC(=O)c1c(O)c2cccc3c2n(c1=O)CCC3,.,.,.,.,.,.,.,.,63.8,.,.,.
